# Source: PubChem (National Center for Advancing Translational Sciences (NCATS))
# Rows were chosen to be rich in hits. Some 7.4% of all compounds tested hit in one or more screens of this group.
# hNpr1 antagonist = blocks ANP-stimulated signaling of human Npr1 receptor; P16066; 76,000 tested, 1.6% active; AID 1347048; HEK293 hNpr1 GloSensor cGMP, ANP-stimulated luminescence; Potency, µM (series often up to 46.3 µM), without a hit: at the highest dose activity change, negative = inhibition, usual class: inhibitors; calls by dose curve; further: nearly all actives have a fitted effect of over 60% in size
# Target sequence (P16066 whole entry, looked up): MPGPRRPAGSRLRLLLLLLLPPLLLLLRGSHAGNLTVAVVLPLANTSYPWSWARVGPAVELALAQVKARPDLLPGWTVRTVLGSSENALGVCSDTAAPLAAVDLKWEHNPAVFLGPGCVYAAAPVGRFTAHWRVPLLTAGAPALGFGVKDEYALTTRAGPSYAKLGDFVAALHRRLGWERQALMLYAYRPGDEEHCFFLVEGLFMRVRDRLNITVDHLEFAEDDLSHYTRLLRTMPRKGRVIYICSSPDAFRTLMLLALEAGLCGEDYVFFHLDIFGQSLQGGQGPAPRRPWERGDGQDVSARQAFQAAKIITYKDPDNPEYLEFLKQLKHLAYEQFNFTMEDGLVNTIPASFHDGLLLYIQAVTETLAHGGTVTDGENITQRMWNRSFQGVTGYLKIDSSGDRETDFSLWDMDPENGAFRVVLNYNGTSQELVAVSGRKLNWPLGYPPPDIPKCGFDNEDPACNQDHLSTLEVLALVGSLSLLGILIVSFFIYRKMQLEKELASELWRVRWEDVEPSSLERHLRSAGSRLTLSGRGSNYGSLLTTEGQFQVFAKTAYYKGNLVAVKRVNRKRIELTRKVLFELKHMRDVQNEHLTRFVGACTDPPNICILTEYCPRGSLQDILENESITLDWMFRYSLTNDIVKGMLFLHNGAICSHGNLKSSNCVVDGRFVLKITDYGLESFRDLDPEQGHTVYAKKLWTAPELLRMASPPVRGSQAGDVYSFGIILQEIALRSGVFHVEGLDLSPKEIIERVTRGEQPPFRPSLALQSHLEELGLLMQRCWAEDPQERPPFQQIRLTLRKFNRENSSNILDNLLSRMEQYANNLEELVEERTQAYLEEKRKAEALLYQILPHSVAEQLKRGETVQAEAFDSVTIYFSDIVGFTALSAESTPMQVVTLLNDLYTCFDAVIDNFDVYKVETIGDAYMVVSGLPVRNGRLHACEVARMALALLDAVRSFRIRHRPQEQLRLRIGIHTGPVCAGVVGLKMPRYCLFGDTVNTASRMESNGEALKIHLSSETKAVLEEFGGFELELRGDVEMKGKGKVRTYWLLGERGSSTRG
#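 HEK293 cells stably expressing human Npr1 and cGMP GloSensor pGS-40F, loaded 2 h with 2% GloSensor reagent, given compound 30 min at room temperature. Luminescence read before and 20 min after 0.1 nM hNppA.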
# NIH3T3 tox = cytotoxic compounds in NIH 3T3 cells; NIH 3T3 viability, CellTiter-Glo ATP luminescence, 48-72 h; Potency, µM (doses to about 96.7 µM), for inactives: at the highest dose activity change, negative = cytotoxicity, actives largely listed as inhibitors; 94,000 tested, 4.3% active; further: nearly all actives have a fitted effect of over 55% in size
#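 ATP-dependent luminescence (CellTiter-Glo) served as the viability signal for NIH 3T3 cells treated with compound for 48 or 72 hr at 37 °C.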
# SNCA expr inhib = SNCA gene expression inhibition; HEK-293 SNCA-luciferase knock-in, luminescence, 24 h; Potency, µM (highest dose often 57.2 µM), without a hit: at the highest dose activity change, negative = inhibition, usual class: inhibitors; 140,000 tested, 0.17% active; AID 1671194;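 further: plate controls were DMSO cells for no effect and cell-free wells for full effect; nearly all actives have a fitted effect of over 45% in size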
# HEK cytotox = HEK 293 cell cytotoxicity; HEK 293 viability, ATP luminescence (CellTiter-Glo), 48-72 h; AID 1345083; Potency, µM (titrated, usually from 115 µM), without a hit: at the top dose activity change, negative = cytotoxicity, hits mostly inhibitors; 94,000 tested, 6.6% active; further: nearly all actives have a fitted effect of over 60% in size
#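 HEK 293 cells at 250 cells/well were exposed to compounds by pintool transfer for 48 or 72 hr at 37 degree Celsius, 5% CO2. Viability was read as ATP-coupled luminescence with CellTiter-Glo after 10 min at room temperature.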
# HEK293 viab = counter-screen for SNCA expression inhibitors: cell viability | HEK-293-SNCA-luc viability, GF-AFC fluorescence, 24 h | Potency, µM (titrated, usually from 57.1 µM), for inactives: at the highest dose activity change, negative = cytotoxicity, usual class: cytotoxic | 150,000 tested, 0.12% active | AID 1671193;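 further: 0% = DMSO-treated cells and -100% = medium-only wells without cells; nearly all actives have a fitted effect of over 30% in size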
#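 HEK-293-SNCA-luc cells (1500/well) plated 24 h, then exposed 24 h to a dilution series; GF-AFC added 30 min at 37C, fluorescence 405/540 nm; normalised to medium-only and DMSO wells, Hill fit.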
# Luciferase inh = Photinus pyralis luciferase inhibition | P08659 | purified P. pyralis luciferase, luminescence, biochemical | Potency, µM (doses to about 115 µM), hits mostly inhibitors | 76,000 tested, 2.5% active; further: nearly all actives have a fitted effect of over 65% in size
#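 Luminescence read by CCD imaging after purified firefly luciferase (10nM final) was added to substrate buffer holding 10uM D-luciferin and 10uM ATP, pH 7.5, pre-dosed with compound.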
# The depositor's hits bear a star; i = inactive; ? = inconclusive; nt = no result shown; [ ] = another dose, or the depositor's remark. Unless noted, the call rests on the fitted dose curve; in most records, active means well fitted curve in the direction sought with a large enough effect; inconclusive means small, poorly fitted or top-dose-only effect, or another doubt; inactive means no such curve, though single readings can be large; an effect the other way counts as inactive or inconclusive. Unless noted, on the % scale 0 is the no-effect control and ±100 the full control effect; potency means the concentration at half of the fitted maximal effect.
SMILES,hNpr1 antagonist,NIH3T3 tox,SNCA expr inhib,HEK cytotox,HEK293 viab,Luciferase inh
O=C(CCC1CCN(S(=O)(=O)c2ccccc2)CC1)N1CCc2ccccc2C1,-6%,?,-11%,?,-10%,i
Cc1ccc(C(=O)N2CCCN(c3cc(-c4ccc(Cl)cc4)[nH]n3)CC2)cc1C,-22%,35µM*,-10%,?,?,i
COCCCNc1ccc2nnc(-c3ccc(C)cn3)n2n1,-6%[70.6 µM],89µM*,23%[87.6 µM],-8%[172 µM],-9%[87.6 µM],i
CC[C@H]1CN(S(C)(=O)=O)CC[C@H]1CC(=O)NCCSC,-2%[70.6 µM],-23%[174 µM],?,-4%[172 µM],3%[87.6 µM],i
Cn1cc(CN2Cc3ccc(C(=O)Nc4ccc(F)cc4)cc3OCC2=O)cn1,-5%[70.6 µM],-25%[138 µM],12%[87.6 µM],?,5%[87.6 µM],i
Cc1ccc(CC(=O)N2CCN(c3cc(-c4cccs4)[nH]n3)CC2)cc1,-21%,?,13%,?,-10%,i
COc1cc(OC)cc(OCC2CN(Cc3cccc(C(F)(F)F)c3)C(=O)c3c(ccnc3-c3ccc(OCC(=O)O)cc3)O2)c1 (stereo not given),2%,?,-2%,0%,-1%,i
Oc1ccc(C=Cc2cc(O)cc(O)c2)cc1,nt,nt,12µM*,nt,-5%,nt
CCOC(=O)c1ccc(NC(=O)c2ccc3c(c2)N(CC)C2CCCN2C3=O)cc1 (stereo not given),-4%,-40%,0%,?,-11%[12.5 µM],i
CNC(=O)C1CCN(c2nccc(Nc3ccc(C)cc3)n2)CC1,nt,?,59%[87.6 µM],?,1%[12.5 µM],nt
O=C(N[C@@H]1CN(Cc2c[nH]c3ccccc23)C[C@H]1CO)c1ccccc1,4%,-9%,17%,?,-5%,i
CC1Oc2ccc(NC(=O)Nc3ccccc3)cc2CN(Cc2ccccc2)C1=O (stereo not given),?,35µM*,53%,45µM*,-11%,?
CC(=O)NC(C(=O)OC1CCC(C)(C)C2CC=C3C(=O)OCC3(O)C12C)C(C)C (stereo not given),nt,nt,nt,nt,11%[23.9 µM],nt
CC(C)CCN1CCOc2cc(C(=O)NCCOc3ccccc3)ccc2C1,-11%[70.6 µM],?,12%[87.6 µM],100µM*,-13%[87.6 µM],i
CC1=C(C(=O)OC(C)C)C(c2ccccc2C)N2C(CC(=O)NC3CC3)=CSC2=N1 (stereo not given),?,-18%,?,?,-5%,i
O=C(NCc1ccccc1F)C1CCc2nnc(C3CC3)n21 (stereo not given),nt,-21%[138 µM],7%[87.6 µM],-17%[172 µM],0%[12.5 µM],nt
COCC(=O)NC1CCN(c2nccc(Nc3ccccc3OC)n2)CC1,nt,?,15%,?,-7%,nt
FC(F)(F)c1ccnc(N2CCOCC3(CN(Cc4ccccc4)C3)C2)n1,1%[70.6 µM],-24%[138 µM],3%[87.6 µM],?,-1%[87.6 µM],i
O=C(Nc1ccccc1)N1CCC2(C1)C(=O)N(CCc1ccccc1)c1ccccc12 (stereo not given),0%,?,-5%,?,-5%,i
COC[C@@H]1CN(Cc2cc(C)nn2C)C[C@H]1c1nc(C2CC2)no1,5%,-4%,?,0%,-2%,i
CN(C)c1ccc(C(=O)NC2CCN(c3cc(-c4ccccc4)[nH]n3)C2)cc1 (stereo not given),-10%,?,-19%,?,3%,i
O=C(C[C@@H]1CCNC[C@@H]1Cc1cc(-c2ccc(F)cc2)on1)Nc1nccs1,-2%[70.6 µM],100µM*,-29%[87.6 µM],100µM*,-8%[87.6 µM],i
N#Cc1cccc(CN2C[C@H](O)C[C@H]2c2nc(-c3ccc4c(c3)OCO4)no2)c1,-6%[70.6 µM],?,28%[87.6 µM],100µM*,-23%[87.6 µM],?
CC(C)CNC(=O)c1nc2sccn2c1-c1ccc(C(F)(F)F)cc1,nt,?,-5%,?,2%,nt
COCC(=O)NC1CCC12CCN(Cc1cccc(F)c1)CC2 (stereo not given),3%,-2%,-8%,4%,1%,i
SMILES,hNpr1 antagonist,NIH3T3 tox,SNCA expr inhib,HEK cytotox,HEK293 viab,Luciferase inh
CCOc1ccc(NC(=O)c2ccc3c(c2)N(CC)C2CCCCN2C3=O)cc1 (stereo not given),-9%,22µM*,-17%,32µM*,3%[12.5 µM],i
CCc1nc2c(c(-c3ccc(Cl)cc3)n1)CN(Cc1cccc(OC)c1)CC2,7%,13µM*,-9%,?,4%,i
O=C(NC1CCCc2nc(-c3cccnc3)ncc21)c1cn[nH]c1-n1cnnn1 (stereo not given),-6%,-22%,28%,-19%,-8%,i
CCOc1ccc(-c2cc3c(=O)n(CCNC(=O)C4(c5ccccc5)CC4)ccn3n2)cc1,0%,i,-4%,i,7%,25µM*
Cc1ccccc1-c1[nH]nc2ncc(-c3cccnc3)nc12,-5%[70.6 µM],?,-9%[87.6 µM],?,-5%[87.6 µM],i
O=C(C1CC1)N1CCCC1c1noc(COc2ccc(F)cc2)n1 (stereo not given),1%,-7%,?,-13%,-6%,i
Cc1cc(C)cc(-c2ccc(CN3CCCC(NC(=O)c4cccnc4)C3)cc2)c1 (stereo not given),nt,20µM*,-26%,20µM*,-8%,nt
CS(=O)(=O)NC1CCCN(c2cc(N3CCCC3)ncn2)C1 (stereo not given),0%,-4%,33%,-6%,2%,i
COC(=O)c1ccc2nc(C[C@@H]3C[C@@H](C(C)C)[C@H](CNC(=O)C(C)C)C=C3C)[nH]c2c1,0%[70.6 µM],?,11%[87.6 µM],?,-12%[87.6 µM],i
CC(C)(C)OC(=O)NCCCC(=O)N1CCC(n2c(=O)[nH]c3ccccc32)CC1,20µM*,-30%,-12%,?,-6%,i
CC(=O)Nc1ccc(CN2C[C@@H](F)[C@@H](OCc3nc4cc(C)c(C)cc4[nH]3)C2)cc1,0%[70.6 µM],?,-3%[87.6 µM],?,4%[87.6 µM],i
CCn1c(=O)c2ccnn2c2ccc(C(=O)Nc3ccc(C)c(F)c3)cc21,4%,-6%,-17%,45µM*,-16%,i
CN1CCC2(C1)CN(Cc1ccccc1)c1ccc(C(=O)NCc3cccs3)cc12 (stereo not given),0%[70.6 µM],28µM*,15%[87.6 µM],45µM*,6%[87.6 µM],i
O=C(c1ccc(Cl)cc1)N1CC2(CCN(Cc3ccc(Cl)cc3)CC2)Cc2ccccc21,nt,35µM*,-12%,40µM*,0%,nt
COc1ccc(C(=O)NC2CCN(c3ccc(F)cc3)C2=O)cc1 (stereo not given),-1%,i,-22%,2%,-18%,i
O=C1CC2(CCN(C(=O)c3ccc(C(F)(F)F)cc3)CC2)Oc2cc(Cl)ccc21,-20%,25µM*,-17%,35µM*,-8%,i
O=C(C1CN(c2ccccc2)C(=O)N1)N1CCN(Cc2ccccc2)CC1 (stereo not given),-4%,?,24%,45µM*,-1%,i
